LEDGF integ inh – blockers of LEDGF/p75-dependent integrase strand transfer – biochemical, TR-FRET, high throughput, primary screen | TR-FRET IN-LEDGF/p75 DNA integration, Eu/Cy5 | inhibition, % at 3.7 µM | 370,000 tested, 0.64% active;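 active = inhibition above the screen-wide mean plus 3 SD, cut at about 13% in these data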;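 also: signal is the Cy5 over europium emission ratio at 671 and 618 nm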
MBD2 DNA inh – inhibitors of MBD2 binding to methylated DNA, primary screen, biochemical, TR-FRET, DNA-binding domain, human; 370,000 tested, 0.31% active; AID 686964, 2013; MBD2 binding to methylated oligonucleotide; inhibition, % at 4.4 µM; in the data active = inhibition above about 13%
Target sequence (Q9UBB5 whole entry, looked up, the tested form may be a part): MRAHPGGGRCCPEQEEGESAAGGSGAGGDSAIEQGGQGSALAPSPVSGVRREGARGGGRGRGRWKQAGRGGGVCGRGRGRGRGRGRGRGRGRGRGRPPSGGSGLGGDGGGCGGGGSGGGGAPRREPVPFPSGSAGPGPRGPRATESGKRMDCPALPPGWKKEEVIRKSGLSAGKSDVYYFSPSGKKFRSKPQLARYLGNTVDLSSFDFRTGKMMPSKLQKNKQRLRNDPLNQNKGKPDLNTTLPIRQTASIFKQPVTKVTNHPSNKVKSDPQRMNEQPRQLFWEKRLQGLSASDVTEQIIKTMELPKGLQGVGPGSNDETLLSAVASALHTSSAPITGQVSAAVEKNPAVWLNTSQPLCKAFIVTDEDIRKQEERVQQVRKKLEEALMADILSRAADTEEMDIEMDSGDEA
UHRF1 binding – UHRF1 methylated DNA binding inhibitors, primary screen, counter-screen for MBD2 inhibitor project, biochemical, TR-FRET, human UHRF1, single concentration | E3 ubiquitin-protein ligase UHRF1 (Homo sapiens), Q96T88 | UHRF1 binding to methylated oligo | inhibition, % at 4.4 µM | 370,000 tested, 0.75% active; in the data active = inhibition above about 21%;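 also: UHRF1 SRA domain binding a hemimethylated CpG hairpin DNA probe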
PRMT1 FP inh – PRMT1 methyltransferase inhibitors, primary screen, biochemical, fluorescence polarization. Protein arginine N-methyltransferase 1 (Homo sapiens), Q99873. recombinant PRMT1, activity-based probe fluorescence polarization. inhibition, % at 2.79 µM. 370,000 tested, 1.3% active;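 active = inhibition above about 21% made by adding two undisclosed values, limit read from the data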
PRMT1 inh conf – PRMT1 methyltransferase inhibitors, confirmation, biochemical, fluorescence polarization, triplicate; shares compounds with PRMT1 FP inh; recombinant His-PRMT1, activity-based probe fluorescence polarization; inhibition, % at 2.79 µM; 3,300 tested, 42% active; AID 687036, 2013;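 active = mean inhibition across replicates above the hit cutoff derived for the earlier primary screen, cut at about 22% in these data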
Of the large screens only hits and unclear results are named; the others gave an inactive call (follow-up assays come after a bar, where shown). Hits are enriched below; roughly 2.5% of the tested compounds scored in any of these assays.

c1ccc(Cn2c(SCC3CCCCC3)nnc2-c2cccnc2)cc1	PRMT1 FP inh 46.2 | PRMT1 inh conf inactive
CN1CCN(Cc2c(O)ccc3occ(C(=O)c4ccccc4)c23)CC1	none
O=C1N[C@@H](Cc2cn(S(=O)(=O)c3ccccc3)c3ccccc23)C(=O)N[C@H]1Cc1ccccc1	none
CC(=O)OCC1=C(C(=O)O)N2C(=O)C(NC(=O)c3ccc(COc4c(C)cccc4Cl)o3)C2SC1 (configuration not stated)	PRMT1 FP inh 47 | PRMT1 inh conf inactive
COCC(C)n1c(C)cc(C(=O)CSc2ncccn2)c1C (configuration not stated)	none
C[n+]1c(-c2ccccc2)sc([S-])c1-c1ccccc1	PRMT1 FP inh 50.8 | PRMT1 inh conf inactive
Cc1ccc(-c2cc(-c3ccc(C)o3)nc(N)c2C#N)cc1	PRMT1 FP inh 58 | PRMT1 inh conf 79
C=CC[C@@H](CC(=O)N[C@H](CO)Cc1ccccc1)C(=O)N[C@H](COC(=O)[C@H](CC=C)CC(=O)OC(C)(C)C)Cc1c[nH]c2ccccc12	none
CCCCNC(=O)C1c2ccccc2OCC(=O)N1CCc1ccc(OC)c(OC)c1 (configuration not stated)	none
C/C=C\C=C/C(=O)Nc1cccc(C2=NOC3(C2)C[C@@H](C(N)=O)N(C(=O)CCCCC)C3)c1 (some centres not stated)	PRMT1 FP inh 25 | PRMT1 inh conf 65
C/C=C\C=C/C(=O)Nc1cccc(C2=NOC3(C2)C[C@H](C(N)=O)N(C(=O)Cc2ccc([N+](=O)[O-])cc2)C3)c1 (some centres not stated)	PRMT1 FP inh 42 | PRMT1 inh conf 52
CCOC(=O)c1sc(N)c(C(=O)Nc2ccccc2OC)c1C	PRMT1 FP inh 25.9 | PRMT1 inh conf inactive
CC1(C)Cc2c(C#N)c(NCc3ccco3)nc(-c3ccco3)c2CO1	none
CCC(C(=O)NC1C(=O)N2C(C(=O)O)=C(CSc3nnc(C)s3)CSC12)c1ccccc1 (configuration not stated)	PRMT1 FP inh 28 | PRMT1 inh conf inactive
Cc1nnc(SCC(=O)Nc2sc3c(c2C(N)=O)CCC(C)C3)[nH]c1=O (configuration not stated)	PRMT1 FP inh 25.9 | PRMT1 inh conf 51.0
CCCc1ccc(C#N)c(SC2CC(=O)N(c3ccc(OC)cc3)C2=O)n1 (configuration not stated)	none
CN(C(=O)c1sc2nc(N3CCOCC3)c3c(c2c1N)CCCC3)c1ccccc1	PRMT1 FP inh 26 | PRMT1 inh conf inactive
Cc1ccc(-n2nnnc2C(Cl)(Cl)c2nnnn2-c2ccc(C)cc2)cc1	PRMT1 FP inh 48 | PRMT1 inh conf 90
N#Cc1ccsc1NC(=O)CSc1nncs1	PRMT1 FP inh 25.9 | PRMT1 inh conf 24.0
CC(=NNC(=S)N1CC2CCC(CC2)C1)c1ccncn1	PRMT1 FP inh 27 | PRMT1 inh conf inactive
CN(C)CCCNC(=O)c1cc(C(=O)c2c(Cl)cccc2Cl)c[nH]1	none
Cc1cc(Br)cn2c(Cc3ccccc3)c(-c3ccco3)nc12	PRMT1 FP inh 34.6 | PRMT1 inh conf inactive
Cc1ccc(NC(=O)Cc2cccc(OC(F)(F)F)c2)c(S(=O)(=O)N2CCOCC2)c1	none
O=C(c1cccc(Cl)c1)N1CCN(S(=O)(=O)c2ccc(Cl)s2)CC1	none
O=C(OCC(=O)c1ccco1)c1ccc2ncsc2c1	PRMT1 FP inh 46 | PRMT1 inh conf inactive
COC(=O)[C@]12C[C@H](CC(=O)N3CCOCC3)C(=O)N(CCc3ccc(OC)c(OC)c3)C1=C[C@H](C(C)C)O[C@@H]2C1CC1	none
Cc1nc2ccc(S(=O)(=O)NCC(=O)NCc3ccc4c(c3)OCO4)cc2s1	PRMT1 FP inh 49 | PRMT1 inh conf inactive
CNc1cnc(-c2ccc(C(=O)N3CCOCC3)cc2)cn1	none
Cc1ccc(N2C(=O)c3cccc4c(N)ccc(c34)C2=O)c2cccnc12	PRMT1 FP inh 94 | PRMT1 inh conf 119
CCn1c(C)c(C(C)=O)c(N2CCN(C(c3ccccc3)c3ccccc3)CC2)nc1=S	none
Cc1sc(NC(=O)CSc2nc(N)cc(N)n2)c(C#N)c1C	none
CCOc1ccccc1NC(=O)N1CCC(NC(=O)c2ccccc2C)CC1	none
COc1cccc(-c2nc(SC)nc3sc(C(=O)NC(C)(C)C)c(N)c23)c1	PRMT1 FP inh 25 | PRMT1 inh conf inactive
Cn1c(SCCc2ccccc2)nnc1-c1ccco1	none
CCCOc1ccc(CNC(=O)c2ccc3c(c2)N(CC)CCS3)cc1	PRMT1 FP inh 27.5 | PRMT1 inh conf inactive
CC(C)(C)c1ccc(C(=O)CC(Sc2ccc(Cl)cc2)C(=O)O)cc1 (configuration not stated)	PRMT1 FP inh 72.9 | PRMT1 inh conf 84.7
COc1ccc(NC(=O)CN2CCC(C(N)=O)(N3CCCCC3)CC2)c(OC)c1	none
CC(=O)OC(C(=O)N1CCOCC1)c1c(F)cccc1F (configuration not stated)	none
COc1ccccc1C(=O)N1CCN(c2ccc(N3CCOCC3)nn2)CC1	PRMT1 FP inh 38 | PRMT1 inh conf inactive
CCOc1ccc2c(c1)C(NC(C)=O)C(=O)N2CCN1CCOCC1 (configuration not stated)	none
O=C1CCSc2c1ccc1ccccc21	PRMT1 FP inh 29 | PRMT1 inh conf inactive
COC(=O)Nc1ccccc1C(=O)N1CCC(O)(c2ccc(Cl)cc2)CC1	none
COc1ccccc1C1C2=C(N=c3s/c(=C/c4cccc(OCC(=O)O)c4)c(=O)n31)c1ccccc1CC2 (configuration not stated)	PRMT1 FP inh 56.2 | PRMT1 inh conf 22.1
O=C(COc1ccc(F)cc1)Nc1cc(S(=O)(=O)N2CCCCC2)ccc1N1CCCCC1	none
Cc1ccc(C(CC(=O)c2ccco2)SCCO)cc1 (configuration not stated)	PRMT1 FP inh 28 | PRMT1 inh conf 32
COc1cc(C(=O)OCC(=O)N2CCCC2)cc2c1OCCO2	none
CN(C)CCNC(=O)C1CCCNC1=O (configuration not stated)	none
O=C(CS(=O)(=O)c1c[nH]c2ccccc12)N1CCc2ccccc21	none
Cc1cc(NC(=O)CN2CCN(c3ccc(O)cc3)CC2)no1	PRMT1 FP inh 42 | PRMT1 inh conf inactive
O=C(COC(=O)CNC(=O)c1ccco1)Nc1ncc(Cl)cc1Cl	PRMT1 FP inh 35.2 | PRMT1 inh conf inactive
Cc1nnc(SCC2=C(C(=O)O)N3C(=O)C(NC(=O)c4cc(F)c(F)cc4Cl)C3SC2)s1 (configuration not stated)	PRMT1 FP inh 34 | PRMT1 inh conf inactive
Cc1ccc(C)c(NC(=O)C2C3C=CC(O3)C2C(=O)O)c1 (configuration not stated)	PRMT1 FP inh 78.6 | PRMT1 inh conf 37.9
COc1ccc(NC(=O)N(C)C[C@@H]2Oc3cc(C#CCN(C)C)ccc3S(=O)(=O)N([C@H](C)CO)C[C@H]2C)cc1	none
CSc1ccc(NC(=O)C2(C)CCN2C(=O)c2cc(C)n(C)n2)cc1 (configuration not stated)	none
C[C@H](NC(=O)C1CCN(S(=O)(=O)c2ccccc2)CC1)C(=O)NCc1cccnc1	none
CCC(=O)/C=C1\Sc2ccc(OC)cc2N1CCO	none
